Screening data from PubChem.
G9a inh: blocks human histone lysine methyltransferase G9a; G9a H3K9 monomethylation, AlphaScreen, 2 h; AID 504332; 8.8% of 350,000 active; Potency, µM (titrated, usually from 102 µM), without a hit: at the highest dose activity, negative = inhibition, usual class: inhibitors; Q96KQ7; note: % is set by controls: 0 for no effect and ±100 for the full control effect; nearly all actives have a fitted effect of over 75% in size
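Using a bead-based AlphaScreen, monomethylated H3K9 product from 2 h room-temperature reactions (G9a 20 nM, peptide 500 nM, SAM 20 uM) was detected with 0.5 ug/mL rabbit anti-H3K9me1 antibody.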
HP1b chromo inh: blocks HP1-beta chromodomain binding to methylated histone tails | AID 540317 | Potency, µM (series often up to 114 µM), inactives show at the highest dose activity change, negative = inhibition, usual class: inhibitors | AlphaScreen HP1-beta / biotin-H3K9me3 peptide binding | 0.56% of 390,000 active; note: nearly all actives have a fitted effect of over 70% in size
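HP1-beta protein (50 nM final) preincubated 30 min at room temperature with biotinylated H3(1-18)K9me3 peptide (50 nM) in PBS pH 7.4, 0.01% Tween-20, then compound added for 30 min. AlphaScreen streptavidin donor/nickel chelate acceptor beads (10 ug/mL final), 30 min dark, luminescence read.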
BAZ2B block: inhibitors of human BAZ2B bromodomain; AlphaScreen BAZ2B-H3K14Ac peptide displacement; Potency, µM (top dose mostly 114 µM), without a hit: at the highest dose activity change, negative = inhibition, hits mostly inhibitors; 4.4% of 360,000 active; AID 504333; note: % is set by controls: 0 for no effect and ±100 for the full control effect; nearly all actives have a fitted effect of over 60% in size
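Multi-concentration screen (max 110 uM) measuring displacement of acetylated histone H3 peptide from BAZ2B by AlphaScreen, using 50 nM protein, 50 nM peptide and 10 ug/mL streptavidin donor plus Ni-chelate acceptor beads.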
ALOX12 inh: ALOX12 (human) lipoxygenase inhibition. P18054. purified 12hLO, xylenol orange hydroperoxide absorbance. Potency, µM (titrated, usually from 108 µM), for the others: at the highest dose activity change, negative = inhibition, hits mostly inhibitors. 1.1% of 580,000 active. AID 1671190; note: % is set by controls: 0 for no effect and ±100 for the full control effect
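Purified human 12hLO (150 nM final) in 25 mM Hepes, 0.01% Triton X-100, pH 7.0 was preincubated 15 min at room temperature with compound. Then 40 uM arachidonic acid was added, 30 min. Hydroperoxide was read by Fe-XO absorbance ratio 573/405 nm.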
JMJD2A Tudor inh: inhibitors of human JMJD2A Tudor domain | AlphaScreen JMJD2A-Tudor / H3K4me3 peptide binding | Potency, µM (series often up to 114 µM), without a hit: at the highest dose activity change, negative = inhibition, usual class: inhibitors | 4.4% of 390,000 active | AID 504339; note: % is set by controls: 0 for no effect and ±100 for the full control effect; nearly all actives have a fitted effect of over 50% in size
Sfp inh: blocks B. subtilis Sfp PPTase activity | Biochemical Sfp PPTase activity, qHTS | 3.5% of 310,000 active | Q9F4F7 | Potency, µM, for inactives: largest response in the series, negative = inhibition, hits mostly inhibitors | AID 1490;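 note: the enzyme is Sfp with the accession as filed and its product quenches rhodamine fluorescence; 0% = enzyme reaction without inhibitor and -100% = no enzyme wells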
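Compounds were incubated with enzyme (final 15 nM) for 15 min at room temperature before substrate addition started the reaction. Fluorescence at 525 nm excitation, 598 nm emission was recorded immediately and after 30 minutes.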
* = called active by the depositor; ? = inconclusive; / = no result given; [ ] = dose if it differs, or a comment. Most compounds without a hit are left out; they make up all but 8.7% or so of the library. Calls come from the whole dose curve; as a rule, active = well fitted curve in the direction sought with a large enough effect; inconclusive = small, poorly fitted or top-dose-only effect, or another doubt; inactive = no such curve, though single readings can be large; an effect the other way counts as inactive or inconclusive. Potency is the fitted concentration of half-maximal effect.

SMILES	G9a inh	HP1b chromo inh	BAZ2B block	ALOX12 inh	JMJD2A Tudor inh	Sfp inh
Cc1ccc(C)c(NC(=S)N2CCN(c3cccc(C(F)(F)F)c3)CC2)c1	4%[59 µM]	20%	2%	-4%	0%	22%
O=[N+]([O-])c1ccc(CON=C2CCC3(CC2)OCCO3)cc1	/	/	/	5%	/	/
CC1CN(CCOc2ccc(Cl)cc2Cl)CC(C)O1 (stereo not drawn)	?	?	-37%	-17%	8.9µM*	-16%
Cc1ccc(S(=O)(=O)Nc2c(NCC3CCCCC3)c3ccccc3oc2=O)cc1	/	/	/	-7%	/	/
COc1ccc(C(=O)NC(=S)NNC(=O)c2ccc(NC(=O)C(C)C)cc2)cc1	4.5µM*	-28%	3%	45µM*	?	1%
CSc1cccc(NC(=O)C2C3C=CC4(O3)C2C(=O)N(CCN2CCOCC2)C4C(=O)NC2CCCCC2)c1 (stereo not drawn)	50µM*	35%	-19%	-12%	-7%	13%
CCCCCOc1ccc(Br)cc1/C(C)=N/NC1=NCCN1	8.9µM*	12%	-24%	?	-5%[11.4 µM]	?
CCN(C(=O)CSc1nnc(-c2ccco2)n1Cc1ccccc1)C1CCS(=O)(=O)C1 (stereo not drawn)	?	53%	-36%	?	-7%	/
Cc1ccc(NC(=O)C2CCN(C(=O)c3sc4nc[nH]c(=O)c4c3C)CC2)cc1C	/	/	/	7%	/	/
CC1(C)Cc2c(sc(NC(=O)c3ccco3)c2C#N)CO1	-27%[59 µM]	34%	-31%	-11%	-14%	?
O=C1NCc2ccccc2CC12CCCN2CC1CCCCC1 (stereo not drawn)	/	/	/	7%[6.33 µM]	/	/
c1ccc2c(C[C@@H]3CNCCN3CCC34CC5CC(CC(C5)C3)C4)cccc2c1	/	-4%	/	-3%	40µM*	/
C/C(=N/Nc1cccc([N+](=O)[O-])c1)c1ccccn1	/	/	/	-45%	/	/
CCCNc1nc2ccccc2nc1C(=O)Nc1ccc(OC)cc1	/	/	/	-46%	/	/
COc1ccc(S(=O)(=O)N2CCN(CC(=O)Nc3ccc(F)c(F)c3)CC2)cc1	45µM*	13%	8%	0%	-11%	7%
CC(=O)N1CCC(C(=O)N2CCC3(CC2)NC(=O)N(c2ccccc2)N3)CC1	/	/	/	1.6µM*	/	/
O=C(COc1ccc(Cl)cc1Cl)NCc1ccco1	56µM*	11%	-36%	?	-23%	9%
CCn1c(-n2nc(C)c(C)c2C)nc2c1c(=O)n(Cc1c(F)cccc1Cl)c(=O)n2C	/	/	/	-19%	/	/
CCOC(=O)C1=C(CSc2nc(-c3ccccc3)ccc2C#N)OC(N)=C(C#N)C1c1ccccc1 (stereo not drawn)	?	39%	-2%	-11%	-12%	-28%
CCN(Cc1ccccc1)C1CCN(Cc2ccccc2)CC1	71µM*	29%	-24%	/	-6%	5%
CC(=O)Oc1ccc(-c2nc3cc(Cl)ccc3o2)cc1	/	/	/	49%	/	/
CCC(C)[C@H]1CNCCN1CCc1cc(C(F)(F)F)cc(C(F)(F)F)c1 (stereo partly drawn)	-19%[2.33 µM]	26%	50µM*	-19%	-35%	/
COCC(=O)N(C1CCOCC1)C1CCN(Cc2cccnc2)CC1	/	/	/	19%	/	/
c1ccc(-c2nc3ccccc3nc2N2CCOCC2)cc1	68%[59 µM]	156%	62%	?	136%	4%
NC(C(=O)O)C(c1ccccc1)C(F)F (stereo not drawn)	11µM*	-1%	-31%	/	50µM*	?
SMILES	G9a inh	HP1b chromo inh	BAZ2B block	ALOX12 inh	JMJD2A Tudor inh	Sfp inh
CCc1nc2ccccc2n1CC(=O)OCC(=O)N(CC(C)C)c1c(N)n(Cc2ccccc2)c(=O)[nH]c1=O	56µM*	29%	6%	-17%	-5%	/
Cc1ccccc1C(=O)N1CCC(CCC(=O)NCCC(C)C)CC1	/	/	/	27%	/	/
COc1ccc(C(=O)N[C@@H]2CCC[C@@H]2C(=O)NCCC(C)C)cn1	/	/	/	23%	/	/
COc1ccc(Nc2nc(Cl)nc(N3CCN(c4ccc(OC)cc4)CC3)n2)cc1	?	/	8.9µM*	-22%	/	3%
N#CCCN(Cc1cccnc1)S(=O)(=O)c1ccc2ccccc2c1	0%[59 µM]	15%	5%	-13%	-17%	/
COc1ccc2c3c(c(=O)oc2c1)C1O[C@](CCCCN2C(=O)c4ccccc4C2=O)(Cc2cc(OC)c(OC)cc21)O3	/	/	-13%[22.9 µM]	/	/	-11%
CC1CN(C2CCCCC2)CCC1=O (stereo not drawn)	/	/	/	-24%	/	/
COc1cc(CCC(=O)OCC(=O)c2ccc(Cl)cc2)cc(OC)c1OC	/	/	/	14%	/	/
O=C([C@@H]1C[C@H](Oc2cccnc2)CN1C(=O)c1n[nH]c2ccccc12)N1CCOCC1	/	/	/	31%	/	/
COc1ccc(Cl)cc1NC(=O)CN1CCN(S(=O)(=O)c2ccc(F)cc2)CC1	5%	26%	-10%	2%	-7%	5%
O=[N+]([O-])c1cc(Br)c(O)c(/C=N/Nc2nnnn2-c2cccc3ccccc23)c1	7%[12.7 µM]	-13%	79µM*	11µM*	56µM*	3%
CCCN1Cc2cccc(C(=O)Nc3cc(Cl)cc(Cl)c3)c2C1=O	/	/	/	-40%	/	/
CCOc1ccc(OCCOCCN2CCCC2)cc1	8.9µM*	-20%	?	?	28µM*	?
CCOc1ccc2noc3c2c1C(=O)c1ccccc1-3	?	67%	-11%	22%	3%	?
Cc1ccc(Cl)cc1NC(=O)C1CC(=O)N(C2CCCCC2)C1 (stereo not drawn)	/	/	/	1%	/	/
N#CC1=C(SCC(=O)c2ccccc2)NC2=C(C(=O)CCC2)C1c1ccco1 (stereo not drawn)	?	-2%	?	?	?	32µM*
CCCn1c(N2CCN(CC(=O)c3c(C)n(C)c4ccccc34)CC2)nc2c1c(=O)[nH]c(=O)n2C	-37%	7%	1%	0%	-14%	-3%
Cc1ccc(S(=O)(=O)Nc2ccc(N3CCCCC3)cc2)cc1	22µM*	?	35µM*	?	?	4%
CCOc1cc(/C=C2\C(=O)ON=C2c2ccccc2)ccc1OC	13%[2.33 µM]	19%	-29%	13µM*	-14%	28µM*
CC(C)(C)c1ccc(/C=C2\CCc3ccccc3C2=O)cc1	/	/	/	36%	/	/
Cc1ccccc1-c1nnc(SCC(=O)N(CC(C)C)c2c(N)n(CC(C)C)c(=O)[nH]c2=O)n1C	50µM*	24%	-7%	0%	15%	14%
O=C(Nc1ncccn1)c1cc([N+](=O)[O-])cc([N+](=O)[O-])c1	15%[59 µM]	8%	-1%	-31%	-26%	15%
Nn1c(-c2ccco2)n[nH]c1=S	8.9µM*	?	50µM*	?	7.1µM*	56µM*
Cc1ccc(-n2nc3c(c2NC(=O)C(C)(C)C)CSC3)c(C)c1	40µM*	?	-6%	14%	-12%	71µM*
COc1cccc(CNC(=O)C2=C(C)C(=O)OC23CCCCCC3)c1	-5%[59 µM]	30%	-1%	-8%	-17%	/
